KCNQ2 enhance = potentiators of rat KCNQ2 potassium channel. O88943. CHO-K1 KCNQ2, FluxOR thallium flux fluorescence; active compounds read high. B-score at 10 µM. actives 0.54% (n = 310,000). AID 2239;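 active = fluorescence ratio B-score at least 3 SD of library B-scores, with initial fluorescence B-score within 3 of them, cut at about 5.3 in these data; same plate scores as AID 2156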;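 also: B-score of peak minus minimum over baseline fluorescence ratio after K+ and Tl+ stimulus; positive B-score means potentiation of KCNQ2 with more thallium influx and brighter signal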
Target sequence (O88943 whole entry, looked up): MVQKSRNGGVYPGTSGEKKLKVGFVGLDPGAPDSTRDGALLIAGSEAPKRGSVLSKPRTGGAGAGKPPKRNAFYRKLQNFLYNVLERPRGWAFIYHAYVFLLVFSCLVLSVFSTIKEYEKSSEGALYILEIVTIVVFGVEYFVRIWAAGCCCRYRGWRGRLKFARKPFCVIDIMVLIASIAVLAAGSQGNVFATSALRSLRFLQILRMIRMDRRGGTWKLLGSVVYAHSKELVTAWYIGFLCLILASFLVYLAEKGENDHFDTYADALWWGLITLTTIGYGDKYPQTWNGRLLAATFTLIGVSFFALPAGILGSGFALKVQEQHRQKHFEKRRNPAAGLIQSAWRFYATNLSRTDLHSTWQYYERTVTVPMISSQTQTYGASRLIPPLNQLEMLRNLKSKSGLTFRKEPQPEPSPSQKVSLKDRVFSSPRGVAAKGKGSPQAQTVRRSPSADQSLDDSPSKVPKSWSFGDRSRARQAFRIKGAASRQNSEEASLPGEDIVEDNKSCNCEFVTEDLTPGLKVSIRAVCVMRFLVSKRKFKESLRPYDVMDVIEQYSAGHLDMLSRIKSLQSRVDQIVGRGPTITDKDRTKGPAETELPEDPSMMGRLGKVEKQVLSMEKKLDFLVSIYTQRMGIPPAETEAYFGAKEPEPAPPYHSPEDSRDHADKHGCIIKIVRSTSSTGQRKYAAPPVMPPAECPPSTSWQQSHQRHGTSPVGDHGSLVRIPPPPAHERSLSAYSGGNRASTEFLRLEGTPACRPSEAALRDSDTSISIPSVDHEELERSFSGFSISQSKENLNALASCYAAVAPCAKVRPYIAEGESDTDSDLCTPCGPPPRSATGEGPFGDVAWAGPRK
KCNQ2 block = blocks the rat KCNQ2 potassium channel; O88943; CHO-K1 KCNQ2, FluxOR thallium flux, 20 min; active compounds read low; B-score at 10 µM; actives 1.1% (n = 310,000);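 active = fluorescence ratio B-score at most minus 3 library SDs, with starting brightness B-score within 2 library SDs, cut at about -5.5 in these data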
* hit, by the source's call; i = inactive; nt = not tested or not shown. Most compounds without a hit are left out; they make up all but 1.6% or so of the library.

SMILES | KCNQ2 enhance | KCNQ2 block
CCOC(=O)CC1(NC(=O)c2cc(COc3cccc(OC)c3)on2)CCCCC1 | -7.01 | -7.01*
O=C(c1sc2ccccc2c1Cl)N1CCN(c2ccc(F)cc2)CC1 | -6.59 | -6.59*
C=CCNC(=S)Nc1sc2c(c1C(=O)OCC)CCN(C(=O)OCC)C2 | nt | i
COc1ccccc1-c1nc2cc(Cl)ccc2c(=O)n1O | nt | i
O=C(c1ccco1)N(Cc1ccc(Cl)cc1)Cc1ccco1 | nt | i
COc1cc2ccccc2cc1C(=O)Nc1ccc(N2CCN(C)CC2)cc1 | nt | i
O=C(Cn1cnc2c(cnn2-c2ccccc2)c1=O)NCCc1ccccc1 | 0.04 | i
O=C(CSc1nnc(COc2ccc(F)cc2)o1)N1c2ccccc2CCc2ccccc21 | -6.57 | -6.57*
CCCc1nc(SCC(=O)N2CCC(Cc3ccccc3)CC2)c2c(=O)n(C)c(=O)n(C)c2n1 | 22.9* | i
CN(C(=O)COC(=O)c1sc2ccccc2c1Cl)C1CCCCC1 | nt | i
Cc1ccc(NC(=O)c2ccccn2)c(Br)c1 | nt | i
O=C(/C=C/c1ccc([N+](=O)[O-])cc1)c1ccco1 | -7.34 | -7.34*
CCOC(=O)c1c(N2C(=O)C3C4C=CC(C4)C3C2=O)sc2c1CCC(C)C2 (configuration not stated) | 6.67* | i
Cc1ccc(-c2csc3ncn(-n4c(C)ccc4C)c(=O)c23)o1 | -6.64 | -6.64*
COc1cc(NC(=O)Cc2ccc(OC)c(S(=O)(=O)N3CCOCC3)c2)c(OC)cc1Cl | nt | i
O=C(Nc1cc(C(F)(F)F)ccc1F)C1CCCCC1 | 0.53 | i
COc1ccccc1-c1c(C)oc2c(CN3CCCC(C)C3)c(O)ccc2c1=O (configuration not stated) | 0.33 | i
CN(CC(=O)Nc1ccccc1-c1ccccc1)Cc1ccccc1Cl | -6.28 | -6.28*
Cc1ccc(-c2csc(NC(=S)NC(=O)c3ccco3)n2)cc1 | 10.7* | i
COc1ccc(CC(=O)NNC(=O)COc2ccc(Br)cc2C)cc1OC | nt | i
COc1cccc(-c2nc(CS(=O)(=O)CC(=O)NCCCc3ccccc3)c(C)o2)c1 | nt | i
CC(C)(C)c1ccc(CN(Cc2ccccc2)C(c2ccccn2)c2nnnn2C(C)(C)C)cc1 (configuration not stated) | -9.41 | -9.41*
C=CCn1c(O)c(N=NC(=S)Nc2cccc(OC)c2)c2ccccc21 | 11.8* | i
S=C(Nc1ccccc1)N1CCCCCCC1 | 1.29 | i
COc1ccc(Br)cc1C(=O)Nc1ccccc1N1CCCC1 | nt | i
SMILES | KCNQ2 enhance | KCNQ2 block
O=S(=O)(NCc1cccc(C(F)(F)F)c1)NCc1ccccc1F | nt | i
O=C(CNC(=O)c1ccccc1Br)N/N=C/c1cccnc1 | 1.54 | i
CCCc1ccc(Oc2cn[nH]c2-c2ccc(O)c(C)c2O)cc1 | nt | i
CCOC(=O)CCc1c(C)nc2c(c(C)nn2-c2ccc(C)cc2)c1C | 0.53 | i
CC(C)Cc1nc2n[nH]c(N)c2c2c1CCCC2 | 2.59 | i
CN(CCc1ccccc1)C(=O)c1cc(COc2cccc(C(F)(F)F)c2)on1 | -5.54 | -5.54*
O=C(Nc1ccccc1)Nc1cccc(C(F)(F)F)c1 | nt | i
Cc1ccc(C)c(NS(=O)(=O)c2c(C)ccc3nsnc23)c1 | nt | i
COc1ccc(C(CC(=O)Nc2ncccc2C)N2Cc3ccccc3C2=O)cc1 (configuration not stated) | nt | i
COc1ccc(C2CC(c3ccc(Br)cc3)=NN2C(=O)CSC2=NN3CCCC(=O)N=C3S2)cc1 (configuration not stated) | nt | i
Cc1ccc(C2(c3ccc(C)cc3)CC2C(=O)Nc2ccc([N+](=O)[O-])cc2O)cc1 (configuration not stated) | -7.76 | -7.76*
CN1C(C(=O)NCc2ccccc2)CC2Cn3c(nc4ccccc43)C21 (configuration not stated) | nt | i
COc1cccc(CNc2ccc(S(N)(=O)=O)cc2)c1OCc1ccccc1F | 9.3* | i
COc1cccc(C(=O)Nc2cccc3ccccc23)c1 | nt | i
CCc1ccccc1Nc1nc(N)nc(CSCC(=O)Nc2ccc(C)c(C)c2)n1 | 19.4* | i
CCN(CC)C(=O)C1(P(=O)(c2ccccc2)c2ccccc2)CCC1 | nt | i
NC(=O)CSc1nnc(COc2cccc3ccccc23)o1 | 1.12 | i
CCCC(=O)NCc1ccccc1Cl | nt | i
COCCCNCCCCOc1ccc(OCc2ccccc2)cc1 | 0.41 | i
O=C(CC(c1ccccc1)c1ccccc1)NCC1CCCO1 (configuration not stated) | nt | i
O=C(NC(=S)Nc1cccnc1)c1ccccc1 | 0.03 | i
COc1ccc2oc(C(=O)OCC(=O)c3ccc4c(c3)OCCO4)c(C)c2c1 | nt | i
CC(C)(C)c1nc2c(s1)CCc1onc(-c3ccc(Br)cc3)c1-2 | nt | i
CC1(C)CC2CC(C)(CN2C(=O)NC(=O)c2ccccc2)C1 (configuration not stated) | nt | i
CCN1CCN(c2ccc(S(=O)(=O)N3CCCCC3)cc2NC(=O)Cc2ccc(OC)cc2)CC1 | nt | i
SMILES | KCNQ2 enhance | KCNQ2 block
COc1ccc(C2(O)CN(c3ccccc3)C3=[N+]2CCS3)cc1OC (configuration not stated) | nt | i
C=C(C)c1cccc(C(C)(C)NC(=O)Nc2nnc(C(C)C)s2)c1 | -7.84 | -7.84*
Cc1cc(C)c2[nH]c(O)c(N=NC3=NC(=O)CS3)c2c1 | 0.94 | i
COc1ccc(OC)c(-c2cc(C(=O)N3CCCc4ccccc43)no2)c1 | nt | i
O=C(Nc1ccccc1)C1Cc2ccccc2CN1C(=O)c1ccco1 (configuration not stated) | nt | i
O=C(COc1ccc(Br)cc1)N1CCOCC1 | nt | i
O=C(CN1C(=O)COc2ccc(S(=O)(=O)N3CCCC3)cc21)NC1CC1 | nt | i
COC(=O)c1ccc2c(=O)n(CCN3CCOCC3)c(SCC(=O)Nc3ccccc3Cl)nc2c1 | -6.21 | -6.21*
CC(C)c1nc(SCC(=O)N2CCN(c3ccccc3)CC2)c2c(=O)n(C)c(=O)n(C)c2n1 | 6.23* | i
CCN(CC)CCNCc1cc(Br)ccc1OCC(=O)NCc1ccccc1 | nt | i
O=C(O)CCNC(=O)C12CC3CC(CC(C3)C1)C2 | 0.43 | i
CC1C/C(=N/Nc2nc3ccccc3[nH]2)CC(C)(C)C1 (configuration not stated) | 1.05 | i
CN(CC(=O)Nc1cc(Cl)cc(Cl)c1)Cc1cccs1 | -5.58 | -5.58*
CCOC(=O)c1ccc(N2C(=O)C3C(C2=O)C(C(=O)c2ccc(Cl)cc2)N2CCCC32)cc1 (configuration not stated) | nt | i
O=C(COC(=O)C1(c2ccccc2F)CCCC1)NCc1ccc2c(c1)OCO2 | -7.08 | -7.08*
CCCNC(=S)N1CCC(NC(=O)c2ccc(C)cc2)CC1 | -7.28 | -7.28*
COc1ccc(NS(=O)(=O)c2c(C(=O)N3CCCCCC3)c(C)n(C)c2C)cc1OC | 0.21 | i
CC1CCN(CC(=O)N2c3ccccc3CC2C)CC1 (configuration not stated) | 0.66 | i
O=C(CSc1nnc(Cc2cccs2)n1C1CCCCC1)N1CCCc2ccccc21 | -6.45 | -6.45*
S=C(Nc1ccccc1)Nc1nccs1 | 6.55* | i
Cc1cc(NC(=O)CSc2nnc(COc3ccccc3)n2Cc2ccco2)no1 | 0.85 | i
